# GPT2 inhibitor: blocks human glutamate pyruvate transaminase 2; Q8TD30; Recombinant GPT2, coupled pyruvate oxidase/HRP Amplex Red fluorescence; Potency, µM (series often up to 57.7 µM), for the others: top-dose activity change, negative = inhibition, hits mostly inhibitors; 0.25% of 100,000 active; AID 1671188; further: nearly all actives have a fitted effect of over 60% in size
#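 Fluorescence read-out: pyruvate from GPT2 turnover coupled to pyruvate oxidase, HRP and Amplex Red (0.2mM ThPP, 0.2U/mL PO and HRP, 50uM Amplex final). Substrates 250uM a-KG, 2mM L-alanine; enzyme 10ng/uL; 30 min RT.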
# FLuc inh: inhibitors of firefly (Photinus pyralis) luciferase | P08659 | purified P. pyralis luciferase, luminescence, biochemical | Potency, µM (doses to about 115 µM), actives largely listed as inhibitors | 2.5% of 76,000 active | AID 1347043; further: nearly all actives have a fitted effect of over 65% in size
#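 Luminescence read by CCD imaging after purified firefly luciferase (10nM final) was added to substrate buffer holding 10uM D-luciferin and 10uM ATP, pH 7.5, pre-dosed with compound.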
# NPR1 antag: antagonists of human natriuretic peptide receptor Npr1; P16066; HEK293 hNpr1 GloSensor cGMP, ANP-stimulated luminescence; 1.6% of 76,000 active; Potency, µM (doses to about 46.3 µM), inactives show at the highest dose activity change, negative = inhibition, most hits filed as inhibitors; calls by dose curve; further: nearly all actives have a fitted effect of over 60% in size
# Target sequence (P16066 whole entry, looked up): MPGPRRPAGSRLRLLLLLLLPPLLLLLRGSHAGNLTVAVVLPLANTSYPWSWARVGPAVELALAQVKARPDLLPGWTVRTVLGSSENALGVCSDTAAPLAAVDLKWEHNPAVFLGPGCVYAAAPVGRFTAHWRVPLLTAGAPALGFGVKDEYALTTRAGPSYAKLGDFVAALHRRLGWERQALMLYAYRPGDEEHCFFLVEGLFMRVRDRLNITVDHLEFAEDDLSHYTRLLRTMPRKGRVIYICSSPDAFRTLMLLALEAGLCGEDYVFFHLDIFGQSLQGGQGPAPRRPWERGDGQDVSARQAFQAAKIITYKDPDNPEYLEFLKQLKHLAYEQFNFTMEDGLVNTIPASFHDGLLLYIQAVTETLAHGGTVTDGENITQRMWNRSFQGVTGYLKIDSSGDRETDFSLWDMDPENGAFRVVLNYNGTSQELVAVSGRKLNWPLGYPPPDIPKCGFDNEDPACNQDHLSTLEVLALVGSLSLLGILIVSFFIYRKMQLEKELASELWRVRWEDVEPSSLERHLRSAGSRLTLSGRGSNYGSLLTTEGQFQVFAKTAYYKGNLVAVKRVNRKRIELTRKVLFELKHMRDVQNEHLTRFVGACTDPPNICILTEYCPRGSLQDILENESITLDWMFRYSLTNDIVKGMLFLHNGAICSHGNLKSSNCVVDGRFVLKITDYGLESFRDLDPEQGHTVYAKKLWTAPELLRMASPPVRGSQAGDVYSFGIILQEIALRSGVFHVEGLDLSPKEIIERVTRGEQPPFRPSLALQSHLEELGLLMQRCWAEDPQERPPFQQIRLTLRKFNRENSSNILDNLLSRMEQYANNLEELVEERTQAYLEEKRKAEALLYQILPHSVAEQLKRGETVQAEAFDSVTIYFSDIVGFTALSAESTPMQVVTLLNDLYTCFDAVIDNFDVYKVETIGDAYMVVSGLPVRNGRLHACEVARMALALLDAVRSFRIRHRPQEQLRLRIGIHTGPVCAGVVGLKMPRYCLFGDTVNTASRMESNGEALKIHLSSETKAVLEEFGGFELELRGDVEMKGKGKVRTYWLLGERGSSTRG
#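 Compound pre-incubated 30 min at room temperature on GloSensor-loaded HEK293 cells stably carrying hNpr1 and the pGS-40F cGMP biosensor. Stimulation uses hNppA at 0.1 nM final; luminescence is taken at baseline and 20 min post-agonist.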
# HEK293 tox: cytotoxic compounds in HEK 293 cells. AID 1345083. 6.6% of 94,000 active. HEK 293 viability, ATP luminescence (CellTiter-Glo), 48-72 h. Potency, µM (titrated, usually from 115 µM), inactives show at the top dose activity change, negative = cytotoxicity, most hits filed as inhibitors; further: nearly all actives have a fitted effect of over 60% in size
#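 Luminescence from cellular ATP, measured with CellTiter-Glo, indicates HEK 293 viability. Cells plated at 250 cells/well are treated with compound for 48 or 72 hr at 37 degree Celsius before reagent addition.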
# 3T3 cytotox: NIH 3T3 cell cytotoxicity | NIH 3T3 viability, CellTiter-Glo ATP luminescence, 48-72 h | Potency, µM (doses to about 96.7 µM), without a hit: at the highest dose activity change, negative = cytotoxicity, usual class: inhibitors | 4.3% of 94,000 active | AID 1345082; further: nearly all actives have a fitted effect of over 55% in size
#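 Cytotoxicity is measured as loss of cellular ATP: NIH 3T3 cells (400/well) are exposed to compound for 48 or 72 hr at 37 °C, then CellTiter-Glo luminescence is imaged after 10 min at room temperature.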
# The depositor's hits bear a star; i = inactive; ? = inconclusive; · = no result given; [ ] = dose if it differs, or a comment. This is a sample that favours compounds with a hit; in the whole collection about 10% have one here. Unless noted, the call rests on the fitted dose curve; in most records, active means well fitted curve in the direction sought with a large enough effect; inconclusive means small, poorly fitted or top-dose-only effect, or another doubt; inactive means no such curve, though single readings can be large; an effect the other way counts as inactive or inconclusive. On the % scale 0 is the no-effect control and ±100 the full control effect; potency means the concentration at half of the fitted maximal effect.
SMILES,GPT2 inhibitor,FLuc inh,NPR1 antag,HEK293 tox,3T3 cytotox
O=C1N(c2ccccn2)C[C@H]2CN(Cc3ccc(F)cc3)CCN12,i,25.1µM*,-18.0%[70.6 µM],-25.6%[172 µM],-29.5%[138 µM]
CC[C@H]1CN2CC[C@H]1C[C@@H]2COC(=O)Nc1cccc2ccccc12,i,i,-8.8%[70.6 µM],?,50.1µM*
C=C(CO)[C@@]12O[C@@H]1[C@@]1(C)C(=CC2=O)CC[C@@H](O)[C@@H]1C,2.5%,·,·,·,·
COc1cc2c(cc1OCc1ccccc1)N([S+](=O)([O-])c1cccc3cccnc13)CC21CCN(C)CC1,-5.6%,i,-15.6%,25.1µM*,17.8µM*
CSc1cccc(NC(=O)NC[C@H]2C[C@@H]3CCN2C[C@@H]3CN(C)Cc2ccccc2)c1,1.1%,i,-1.0%,28.2µM*,22.4µM*
CC[C@H]1CN2CC[C@H]1C[C@@H]2CNC(=O)NC(C)C,1.7%[88.5 µM],i,4.8%[70.6 µM],-3.4%[230 µM],-16.8%[230 µM]
COC(=O)N1CCN(C(=O)Cc2ccc(Cl)c(Cl)c2)[C@@H](CN2CCCC2)C1,3.9%,·,·,·,·
CNC(=O)c1cc(C#N)cc(C)c1NC(=O)c1cc(Br)nn1-c1ncccc1Cl,3.4%,·,·,·,·
O=C(c1ccccc1)N1C[C@@H]2C[C@H](C1)c1c(-c3cccnc3)ccc(=O)n1C2,?,i,-4.1%[70.6 µM],-26.8%[172 µM],-25.8%[174 µM]
COc1cc2c(cc1OCc1ccccc1)NC(=O)C21CCN(c2ccnc(C)n2)CC1,3.6%[88.5 µM],?,?,28.2µM*,?
COc1cc2c(cc1OCc1ccccc1)N(C(=O)CC1CC1)CC21CCN(C)CC1,i,i,12.2%[70.6 µM],112µM*,79.4µM*
COc1cc2c(cc1OCc1ccccc1)NC(=O)C21CCN(c2ncccn2)CC1,1.0%[88.5 µM],i,-26.6%[70.6 µM],?,?
Cc1nc(-c2ccc(N(C)C)cc2)cc([C@H]2CN3CC[C@H]2C[C@@H]3CNC(=O)NC(C)C)n1,i,i,1.2%[70.6 µM],?,89.1µM*
COc1cc(NC(=O)OC[C@H]2C[C@@H]3CCN2C[C@@H]3c2cc(-c3ccc(N(C)C)cc3)nc(C)n2)cc(OC)c1,4.2%,?,?,5.62µM*,7.94µM*
COc1cc2c(cc1OCc1ccccc1)N([S+](=O)([O-])c1ccc3c(c1)CCO3)CC21CCN(C)CC1,0.8%,i,-9.1%,?,?
C#C[C@H]1CN2CC[C@H]1C[C@@H]2CNC(=O)Nc1ccc(C(C)=O)cc1,4.6%[88.5 µM],i,4.0%[70.6 µM],?,?
CN(C[C@H]1CN2CC[C@H]1C[C@@H]2CNC(=O)c1ccc(C(F)(F)F)cc1)c1ccccc1,1.2%[88.5 µM],i,?,28.2µM*,44.7µM*
COc1cc2c(cc1OCC1CC1)NC(=O)C21CCN(c2ncc(C(C)C)cn2)CC1,?,i,6.1%[70.6 µM],100µM*,79.4µM*
CCCS(=O)(=O)NC[C@H]1C[C@@H]2CCN1C[C@@H]2c1cc(C(CC)CC)nc(-c2ccncc2)n1,-16.9%,i,?,?,?
C=C[C@H]1CN2CC[C@H]1C[C@@H]2CNC(=O)c1cc(OC)c(OC)c(OC)c1,-5.9%[88.5 µM],i,2.5%[70.6 µM],?,44.7µM*
CCN(CC)C[C@H]1CN2CC[C@H]1C[C@@H]2CNC(=O)Nc1cccc(SC)c1,1.1%[88.5 µM],i,-3.4%[70.6 µM],50.1µM*,39.8µM*
COc1cccc(CC(=O)N2[C@H]3CC[C@@H]2c2cnc(C)nc2C3)c1,i,i,-0.5%,2.7%,0.0%
CCOC(=O)[C@H]1CN(C(=O)OCc2ccccc2)[C@]2(C)C(=O)N(CC3CC3)c3ccccc3[C@H]12,4.8%[27.3 µM],·,·,35.5µM*,?
CCC(CC)c1cc([C@H]2CN3CC[C@H]2C[C@@H]3CNC(=O)CSCC(=O)O)nc(-c2ccncc2)n1,i,i,0.6%,?,?
CN1C(=O)N(c2ccc(C#N)c(C(F)(F)F)c2)C(=O)[C@]1(CO)c1ccccc1,0.8%,·,·,·,·
O=C(NC[C@H]1C[C@@H]2CCN1C[C@@H]2CN1CCN(c2ccc(F)cc2)CC1)Nc1ccccc1,1.5%,i,-4.9%,?,-22.7%

# Source: PubChem BioAssay (National Center for Advancing Translational Sciences (NCATS))
